Key:
[1] = target: Serine/threonine-protein kinase PAK 6 (Homo sapiens) (UniProt Q9NQU5); details: at 1 µM;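 note: values are mean percent inhibition of PAK6 kinase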
[2] = tested on: Tyrosine-protein kinase ABL1 (Homo sapiens), P00519 [E255K]; details: at 0.1 µM
[3] = tested on: Tyrosine-protein kinase ABL1 (Homo sapiens), P00519 [E255K]; details: at 1 µM
[4] = tested on: Tyrosine-protein kinase ABL1 (Homo sapiens), P00519 [H396P]; details: at 0.1 µM
[5] = tested on: Tyrosine-protein kinase ABL1 (Homo sapiens), P00519 [H396P]; details: at 1 µM
[6] = tested on: Tyrosine-protein kinase ABL1 (Homo sapiens), P00519 [M351T]; details: at 0.1 µM
[7] = tested on: Tyrosine-protein kinase ABL1 (Homo sapiens), P00519 [M351T]; details: at 1 µM
[8] = tested on: Tyrosine-protein kinase ABL1 (Homo sapiens), P00519 [Q252H]; details: at 0.1 µM
[9] = tested on: Tyrosine-protein kinase ABL1 (Homo sapiens), P00519 [Q252H]; details: at 1 µM
[10] = tested on: Tyrosine-protein kinase ABL1 (Homo sapiens), P00519 [T315I]; details: at 0.1 µM
[11] = tested on: Tyrosine-protein kinase ABL1 (Homo sapiens), P00519 [T315I]; details: at 1 µM
[12] = tested on: Tyrosine-protein kinase ABL1 (Homo sapiens), P00519 [Y253F]; details: at 0.1 µM
[13] = tested on: Tyrosine-protein kinase ABL1 (Homo sapiens), P00519 [Y253F]; details: at 1 µM
[14] = target: Tyrosine-protein kinase ABL1 (Homo sapiens) (UniProt P00519); details: at 0.1 µM
[15] = target: Tyrosine-protein kinase ABL1 (Homo sapiens) (UniProt P00519); details: at 1 µM
[16] = target: ALK tyrosine kinase receptor (Homo sapiens) (UniProt Q9UM73); details: at 0.1 µM
Sequence of ALK tyrosine kinase receptor (Homo sapiens) (Q9UM73 19-1620 limits assumed): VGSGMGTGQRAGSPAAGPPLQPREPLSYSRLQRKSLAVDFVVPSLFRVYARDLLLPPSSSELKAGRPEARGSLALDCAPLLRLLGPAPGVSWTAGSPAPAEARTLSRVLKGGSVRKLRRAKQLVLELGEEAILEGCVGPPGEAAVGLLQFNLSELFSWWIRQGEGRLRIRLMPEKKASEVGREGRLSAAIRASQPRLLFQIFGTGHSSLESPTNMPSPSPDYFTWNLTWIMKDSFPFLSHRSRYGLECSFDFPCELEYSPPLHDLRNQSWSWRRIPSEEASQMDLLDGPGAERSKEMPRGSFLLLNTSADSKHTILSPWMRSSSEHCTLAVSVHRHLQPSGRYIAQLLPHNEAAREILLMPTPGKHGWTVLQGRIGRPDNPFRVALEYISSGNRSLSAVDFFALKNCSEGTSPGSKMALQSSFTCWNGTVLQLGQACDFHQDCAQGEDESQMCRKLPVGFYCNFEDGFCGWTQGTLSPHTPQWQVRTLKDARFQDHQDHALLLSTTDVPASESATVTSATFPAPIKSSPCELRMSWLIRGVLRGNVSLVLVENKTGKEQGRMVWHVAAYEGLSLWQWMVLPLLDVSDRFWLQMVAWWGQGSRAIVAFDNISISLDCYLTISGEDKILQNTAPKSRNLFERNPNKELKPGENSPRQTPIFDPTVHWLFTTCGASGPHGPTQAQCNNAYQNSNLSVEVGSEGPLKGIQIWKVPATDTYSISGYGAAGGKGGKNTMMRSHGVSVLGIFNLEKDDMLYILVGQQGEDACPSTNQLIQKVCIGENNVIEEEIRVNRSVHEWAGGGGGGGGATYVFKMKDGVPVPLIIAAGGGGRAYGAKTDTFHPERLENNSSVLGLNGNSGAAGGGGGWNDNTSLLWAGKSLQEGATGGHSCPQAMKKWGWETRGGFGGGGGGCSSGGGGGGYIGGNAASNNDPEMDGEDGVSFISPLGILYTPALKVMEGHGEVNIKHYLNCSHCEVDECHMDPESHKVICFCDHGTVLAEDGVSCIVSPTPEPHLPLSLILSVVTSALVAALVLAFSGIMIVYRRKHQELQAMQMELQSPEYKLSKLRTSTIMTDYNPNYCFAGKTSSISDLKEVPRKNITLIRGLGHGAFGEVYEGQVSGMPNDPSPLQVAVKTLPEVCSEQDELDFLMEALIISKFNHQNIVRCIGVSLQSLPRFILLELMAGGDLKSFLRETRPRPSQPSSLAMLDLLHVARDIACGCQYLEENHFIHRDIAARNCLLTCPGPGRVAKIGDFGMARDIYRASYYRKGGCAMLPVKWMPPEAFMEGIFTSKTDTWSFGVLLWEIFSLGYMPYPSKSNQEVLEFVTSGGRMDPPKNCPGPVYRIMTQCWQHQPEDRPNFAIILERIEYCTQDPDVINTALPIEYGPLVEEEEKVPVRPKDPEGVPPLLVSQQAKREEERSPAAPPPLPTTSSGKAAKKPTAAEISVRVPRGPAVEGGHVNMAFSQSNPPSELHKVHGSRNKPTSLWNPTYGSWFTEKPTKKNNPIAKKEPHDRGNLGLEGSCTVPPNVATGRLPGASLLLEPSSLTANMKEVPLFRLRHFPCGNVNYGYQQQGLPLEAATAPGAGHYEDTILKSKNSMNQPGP

[17] = target: ALK tyrosine kinase receptor (Homo sapiens) (UniProt Q9UM73); details: at 1 µM
[18] = target: Tyrosine-protein kinase ABL2 (Homo sapiens) (UniProt P42684); details: at 0.1 µM
Sequence of Tyrosine-protein kinase ABL2 (Homo sapiens) (P42684 whole entry): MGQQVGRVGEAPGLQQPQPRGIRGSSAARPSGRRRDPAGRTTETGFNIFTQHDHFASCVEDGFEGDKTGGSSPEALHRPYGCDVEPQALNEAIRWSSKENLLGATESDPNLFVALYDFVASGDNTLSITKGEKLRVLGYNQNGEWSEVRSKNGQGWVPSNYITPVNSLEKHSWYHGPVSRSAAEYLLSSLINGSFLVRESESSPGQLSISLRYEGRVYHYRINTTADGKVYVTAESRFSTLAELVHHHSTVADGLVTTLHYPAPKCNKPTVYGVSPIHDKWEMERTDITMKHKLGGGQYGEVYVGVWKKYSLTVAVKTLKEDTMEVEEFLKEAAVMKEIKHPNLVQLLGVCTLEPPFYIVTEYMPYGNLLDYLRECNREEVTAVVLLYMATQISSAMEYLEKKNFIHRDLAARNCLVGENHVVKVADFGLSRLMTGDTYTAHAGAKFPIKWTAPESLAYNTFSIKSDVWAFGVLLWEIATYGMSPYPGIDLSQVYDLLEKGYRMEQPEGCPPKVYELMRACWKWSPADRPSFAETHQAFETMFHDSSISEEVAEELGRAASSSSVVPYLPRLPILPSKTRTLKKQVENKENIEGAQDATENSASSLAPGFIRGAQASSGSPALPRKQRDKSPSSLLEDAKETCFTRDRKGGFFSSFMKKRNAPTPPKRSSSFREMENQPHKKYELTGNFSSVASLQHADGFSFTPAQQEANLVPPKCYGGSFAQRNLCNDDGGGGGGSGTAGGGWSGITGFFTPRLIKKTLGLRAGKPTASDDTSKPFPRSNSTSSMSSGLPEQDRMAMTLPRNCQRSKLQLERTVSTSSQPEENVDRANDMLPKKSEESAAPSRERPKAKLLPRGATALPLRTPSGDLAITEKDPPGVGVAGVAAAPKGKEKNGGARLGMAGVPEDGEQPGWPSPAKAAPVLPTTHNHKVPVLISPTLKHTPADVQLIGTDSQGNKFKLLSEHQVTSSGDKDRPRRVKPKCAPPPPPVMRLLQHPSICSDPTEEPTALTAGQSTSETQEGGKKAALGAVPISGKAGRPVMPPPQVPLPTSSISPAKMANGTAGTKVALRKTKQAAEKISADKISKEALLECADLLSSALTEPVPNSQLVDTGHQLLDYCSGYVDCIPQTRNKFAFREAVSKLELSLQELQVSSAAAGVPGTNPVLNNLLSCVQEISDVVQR

[19] = target: Tyrosine-protein kinase ABL2 (Homo sapiens) (UniProt P42684); details: at 1 µM
[20] = target: Tyrosine-protein kinase receptor UFO (Homo sapiens) (UniProt P30530); details: at 0.1 µM;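 note: values are mean percent inhibition of AXL from the GSK PKIS screen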
Sequence of Tyrosine-protein kinase receptor UFO (Homo sapiens) (P30530 whole entry): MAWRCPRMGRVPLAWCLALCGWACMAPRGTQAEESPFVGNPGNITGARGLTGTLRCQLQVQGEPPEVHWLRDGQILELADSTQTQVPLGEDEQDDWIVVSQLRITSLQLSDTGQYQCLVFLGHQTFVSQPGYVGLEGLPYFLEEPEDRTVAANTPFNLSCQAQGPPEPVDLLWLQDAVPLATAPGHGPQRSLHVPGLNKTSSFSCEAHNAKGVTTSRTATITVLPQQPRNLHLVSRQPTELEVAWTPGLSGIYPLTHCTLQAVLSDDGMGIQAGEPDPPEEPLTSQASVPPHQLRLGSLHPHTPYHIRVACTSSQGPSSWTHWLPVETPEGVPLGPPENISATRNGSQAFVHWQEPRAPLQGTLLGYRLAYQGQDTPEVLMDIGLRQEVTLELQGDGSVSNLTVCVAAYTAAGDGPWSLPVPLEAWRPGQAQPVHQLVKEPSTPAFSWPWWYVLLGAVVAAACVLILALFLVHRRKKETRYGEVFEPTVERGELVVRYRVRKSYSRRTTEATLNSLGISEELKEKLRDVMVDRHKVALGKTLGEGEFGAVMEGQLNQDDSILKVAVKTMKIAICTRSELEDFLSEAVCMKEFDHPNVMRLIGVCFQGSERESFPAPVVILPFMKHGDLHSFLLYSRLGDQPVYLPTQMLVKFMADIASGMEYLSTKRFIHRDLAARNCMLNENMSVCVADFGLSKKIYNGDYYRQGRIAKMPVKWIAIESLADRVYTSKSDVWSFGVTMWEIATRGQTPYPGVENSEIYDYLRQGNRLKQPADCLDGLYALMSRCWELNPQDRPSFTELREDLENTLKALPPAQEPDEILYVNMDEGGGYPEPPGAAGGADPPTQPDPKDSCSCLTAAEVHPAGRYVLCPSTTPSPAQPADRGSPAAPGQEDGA

Sequence of Serine/threonine-protein kinase PAK 6 (Homo sapiens) (Q9NQU5 whole entry, looked up): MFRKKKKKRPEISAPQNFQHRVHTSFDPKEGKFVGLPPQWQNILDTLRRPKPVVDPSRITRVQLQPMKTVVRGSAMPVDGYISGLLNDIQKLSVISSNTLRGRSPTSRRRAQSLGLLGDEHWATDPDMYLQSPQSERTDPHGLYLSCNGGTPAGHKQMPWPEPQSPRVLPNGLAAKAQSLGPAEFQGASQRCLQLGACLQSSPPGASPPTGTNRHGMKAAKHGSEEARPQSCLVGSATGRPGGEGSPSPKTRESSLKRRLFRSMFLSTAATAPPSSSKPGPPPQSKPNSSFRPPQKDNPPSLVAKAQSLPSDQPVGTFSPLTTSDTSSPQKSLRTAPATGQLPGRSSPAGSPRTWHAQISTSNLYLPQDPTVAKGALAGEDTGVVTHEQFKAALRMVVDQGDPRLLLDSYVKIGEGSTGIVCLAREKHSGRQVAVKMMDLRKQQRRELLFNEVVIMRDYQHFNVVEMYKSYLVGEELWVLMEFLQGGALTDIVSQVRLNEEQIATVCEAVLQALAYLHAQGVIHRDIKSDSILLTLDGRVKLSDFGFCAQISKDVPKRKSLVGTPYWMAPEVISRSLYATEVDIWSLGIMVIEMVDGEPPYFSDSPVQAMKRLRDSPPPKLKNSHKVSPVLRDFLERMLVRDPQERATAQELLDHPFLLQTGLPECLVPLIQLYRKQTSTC

SMILES	inhibition [1]	inhibition [2]	inhibition [3]	inhibition [4]	inhibition [5]	inhibition [6]	inhibition [7]	inhibition [8]	inhibition [9]	inhibition [10]	inhibition [11]	inhibition [12]	inhibition [13]	inhibition [14]	inhibition [15]	inhibition [16]	inhibition [17]	inhibition [18]	inhibition [19]	inhibition [20]
C[C@@H](Oc1cc(-n2cnc3ccc(OCC4CCN(C)CC4)cc32)sc1C(N)=O)c1ccccc1C(F)(F)F	-0.65%	-1.19%	0.71%	-1.32%	1.14%	0.4%	2.58%	-0.85%	1.8%	0.36%	13.7%	-1.07%	1.43%	0.74%	2.7%	1.57%	20.8%	0.15%	3.87%	3.82%
FC(F)(F)c1ccc(-c2nn3ncccc3c2-c2ccnc(Nc3ccc4c(c3)OCCO4)n2)cc1	15.5%	-0.31%	0.99%	0.37%	8.02%	1.83%	13.9%	2.75%	8.01%	1.73%	9.38%	0.98%	7.07%	5.3%	13.7%	-1.39%	1.59%	5.58%	9.47%	8.69%
Cc1cc(O)cc(C)c1/C=C/c1cncc(C(=O)N(C)C)c1	-3.14%	2.42%	5.44%	4.36%	8.17%	3.42%	7.17%	4.29%	8.87%	2.58%	1.49%	2.53%	14.2%	6.26%	17.9%	1.7%	3.57%	4.85%	12%	-0.49%
CN(C)C(=O)O[C@@H]1CN[C@@H](C#Cc2cc3ncnc(Nc4ccc(OCc5cccc(F)c5)c(Cl)c4)c3s2)C1	-6.9%	-0.68%	2.16%	-0.68%	-1.23%	-1.17%	0.01%	2.52%	2.17%	-0.5%	-0.07%	1.53%	3.44%	1.35%	6.2%	1.27%	1.3%	1.71%	8.08%	-0.96%
Cc1ccc(Nc2ccnc(Nc3cccc(C(N)=O)c3)n2)cc1O	4.03%	71.2%	93.4%	76.5%	94.4%	74.4%	95%	67.6%	91.5%	7.09%	39.8%	80.4%	94.1%	56.4%	79.5%	-0.94%	10.9%	50.8%	77.1%	-5.49%
NS(=O)(=O)c1ccc(Nc2cc(-c3cccc(O)c3)n[nH]2)cc1	-5.13%	4.46%	7.4%	5.03%	5.99%	4.35%	4.29%	5.44%	5.74%	4.08%	7.24%	6.94%	11.8%	5.23%	11.4%	3.58%	7.98%	5.93%	6.81%	
NS(=O)(=O)c1cccc(Nc2cc(-c3ccc(F)cc3)n[nH]2)c1	13%	1.07%	8.03%	5.72%	15.4%	2.42%	19.8%	4.73%	18.2%	1.49%	9%	4.2%	17%	3.39%	12.4%	1.3%	2.54%	3.38%	9.78%	-0.57%
O=C1Nc2ccc(-c3cccnc3)cc2C1=Cc1cc(Br)c(O)c(Br)c1	7.69%	3.78%	8.72%	3.44%	7.14%	4.37%	6.55%	2.79%	7.71%	2.69%	2.94%	5.16%	7.7%	3.97%	8.78%	4.13%	9.22%	3.5%	5.72%	-3.55%
NC(=O)c1cccc(Nc2nccc(Nc3cccc(F)c3)n2)c1	-5.46%	7.73%	47%	9.26%	56.1%	9.02%	57.7%	9.5%	53.9%	1.3%	17.1%	12.8%	63.8%	11.6%	55.6%	0.23%	10.1%	11.5%	51.9%	-1.82%
ON=C1CCc2cc(-c3nc(C4CCNCC4)[nH]c3-c3ccncc3)ccc21	0%	-0.03%	0.64%	0.53%	2.54%	0.36%	1.06%	1.13%	2.38%	1.29%	1.59%	0.98%	1.65%	1.37%	4.12%	2.45%	4.92%	2.12%	6.46%	-1.8%
CCOc1nccc2c1nc(-c1nonc1N)n2CC	12.4%	1.66%	3.45%	1.16%	6.55%	1.78%	5.68%	2.67%	6.45%	1.75%	6.12%	1.56%	6.81%	4.96%	14.6%	2.69%	5.24%	3.48%	11.2%	0.71%
CN(C)CCCn1c(-c2nonc2N)nc2cnccc21	-2.15%	3.28%	4.1%	2.64%	1.22%	1.53%	3.51%	3.76%	2.62%	2.51%	1.3%	2.05%	4.68%	2.69%	4.71%	2.82%	4.63%	3.56%	-5.79%	-7.29%
Cc1ccc2c(c1)/C(=N/Nc1ccc(S(N)(=O)=O)cc1)C(=O)N2	-8.53%	0.74%	3.57%	-0.31%	5.97%	0.64%	8.33%	1.64%	7.52%	1.43%	7.37%	-0.42%	7.64%	0.83%	8.09%	0.89%	2.77%	3.63%	12.1%	-1.65%
c1ccc(Cc2nc3ccc(Nc4ncnc5ccccc45)cc3[nH]2)cc1	7.47%	2.13%	4.34%	1.27%	3.84%	0.27%	5.2%	4.19%	6.39%	2.12%	4.4%	5.92%	6.3%	4.49%	11.3%	1.23%	5.36%	2.8%	9.97%	-5.03%
CS(=O)(=O)Nc1cccc(-c2ccc3c(NC(=O)C4CC4)n[nH]c3c2)c1	-4.78%	1.67%	7%	2.46%	16.8%	3.14%	16%	0.49%	7.01%	3.71%	30.6%	1.55%	11.8%	1.81%	17.9%	0.61%	1.09%	2.46%	3.55%	0.1%
COc1cccc(-n2ncc3c(N/N=C/c4ccc(C)cc4)ncnc32)c1	-8.44%	18.9%	65.3%	28.1%	73.5%	25.4%	73.7%	37.6%	81.4%	5.28%	23.2%	31.8%	76.1%	13%	62.1%	12.4%	22.3%	64.2%	40.5%	-3.91%
O=C1Nc2ccccc2/C1=C/Nc1ccc2[nH]c(=O)[nH]c2c1	-6.29%	7.84%	15%	7.55%	23.4%	4.2%	24.6%	8.42%	26%	4.38%	23.7%	9.65%	23.3%	8.95%	25.8%	2.88%	16.4%	7.75%	19.4%	-8.65%
COc1cc2ncn(-c3cc(OCc4ccccc4S(C)(=O)=O)c(C#N)s3)c2cc1OC	9.78%	9.96%	46.7%	12.2%	49.5%	9.97%	49.6%	10%	43.9%	6.41%	32.6%	13.8%	48.8%	9.66%	49%	4.25%	9.85%	4.77%	18%	
COc1cc(Nc2nccc(-c3cnn4ncccc34)n2)cc(OC)c1	-1.82%	6.96%	46%	11.9%	59.5%	13.7%	63.4%	18%	68.6%	5.15%	40.3%	13.7%	59.6%	9.67%	62.7%	5.68%	44.8%	10.5%	69.6%	2%
Nc1nccc(-c2c(-c3ccc(F)cc3)nn3cc(C(F)(F)F)ccc23)n1	5.02%	-2.06%	-1.18%	0.65%	-0.33%	1.15%	1.14%	1.06%	0.27%	0.42%	1.21%	1.01%	-0.43%	0.6%	0.4%	3.84%	5.16%	2.16%	3.62%	0.67%
COC(=O)Nc1nc2cc(Oc3ccc(NC(=O)Nc4cccc(Br)c4)cc3)ccc2[nH]1	-4.46%	4.52%	5.09%	16.4%	35%	42.6%	54.6%	39.7%	57.8%	30.1%	44.6%	7.87%	16.5%	6.66%	19%	2.06%	3.65%	16.1%	34.4%	-0.21%
Cc1cc(Cl)cc2c1NC(=O)C2=NNc1ccc(S(N)(=O)=O)cc1	-1.69%	1.25%	5.11%	2.97%	8.01%	-0.27%	6.65%	4.15%	7.11%	1.38%	4.99%	3.5%	6.19%	2.11%	7.99%	0.72%	1.88%	3.13%	7.59%	-3.23%
NS(=O)(=O)c1ccc(NC=C2C(=O)Nc3ccc4ncsc4c32)cc1	-1.77%	6.89%	37.9%	10.9%	46.7%	10.9%	50.6%	14.4%	56.3%	15%	61.6%	10.6%	48.7%	7.95%	44.8%	7.33%	32.2%	5.56%	31.4%	-4.15%
Nc1nccc(C#Cc2cncnc2Nc2ccc(OCc3cccc(F)c3)c(Cl)c2)n1	1.07%	3.67%	3.58%	3.32%	2.76%	1.11%	0.59%	2.18%	0.52%	2.46%	2.7%	3.75%	2.69%	4.16%	9.58%	3.59%	6.28%	3.79%	3.33%	-7.36%
Cc1ccc(C(=O)NC2CC2)cc1-c1ccc2[nH]ncc2c1	-8.86%	-0.87%	-0.81%	-1.68%	1.02%	1.39%	2.89%	-1.32%	2.09%	-2.71%	2.89%	-1.37%	0.48%	-0.56%	0.77%	-1.6%	-1.66%	-1.18%	0.73%	3.54%

— ChEMBL document CHEMBL1961873, “Compounds: GSK PKIS; Assays: Nanosyn kinase panel” (2012)
